The text below walks through data of publication PMC7862700, “An all-to-all approach to the identification of sequence-specific readers for epigenetic DNA modifications on cytosine”.

Common to all, as to assay: DAPPL (digital affinity profiling via proximity ligation, sequencing); 10 mM Tris-HCl pH 7.5, 50 mM NaCl, 1 mM DTT, 4% glycerol, room temperature, 30 min; GST-TFs on glutathione beads, 16-mer random dsDNA library, 0.1% formaldehyde crosslink after washing; high values mean tight binding
The target in one assay is T1, FEV (Homo sapiens, UniProt Q99581 1-238).
T1 sequence: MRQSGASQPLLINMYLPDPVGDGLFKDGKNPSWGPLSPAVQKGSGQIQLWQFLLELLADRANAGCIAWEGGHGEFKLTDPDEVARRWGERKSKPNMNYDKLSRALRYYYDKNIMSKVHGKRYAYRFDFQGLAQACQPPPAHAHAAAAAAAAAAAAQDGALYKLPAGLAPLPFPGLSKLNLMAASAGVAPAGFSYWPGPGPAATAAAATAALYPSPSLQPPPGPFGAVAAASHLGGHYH
To be noted: protein: recombinant; tags: N-terminal GST; dsDNA, one strand shown. The method, boiled down:
(§1)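 Binding signal is given per hexamer as its read frequency for a factor divided by its frequency in the tag-only sample. GST-fused human transcription factors were expressed in yeast, captured on glutathione beads, barcoded with DNA and pooled with that sample, then incubated with 200 nmole of a 16-mer random double-stranded DNA library in Tris/NaCl/DTT/glycerol buffer for 30 min at room temperature. The pools were then washed, crosslinked, proximity-ligated, amplified by PCR and sequenced on an Illumina NextSeq500.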

In another assay the target is ETV5 (Homo sapiens, UniProt P41161 1-510). Particulars: protein: recombinant; tags: N-terminal GST; dsDNA, one strand shown. The method, boiled down:
as §1

The next assay has as its target HSF1 (Homo sapiens, UniProt Q00613 1-529). To be noted: protein: recombinant; tags: N-terminal GST; chain copies: 3; dsDNA, one strand shown. The procedure, abridged: as §1
The target in a further assay is T2, SPIC (Homo sapiens, UniProt Q8N5J4 1-248).
T2 sequence: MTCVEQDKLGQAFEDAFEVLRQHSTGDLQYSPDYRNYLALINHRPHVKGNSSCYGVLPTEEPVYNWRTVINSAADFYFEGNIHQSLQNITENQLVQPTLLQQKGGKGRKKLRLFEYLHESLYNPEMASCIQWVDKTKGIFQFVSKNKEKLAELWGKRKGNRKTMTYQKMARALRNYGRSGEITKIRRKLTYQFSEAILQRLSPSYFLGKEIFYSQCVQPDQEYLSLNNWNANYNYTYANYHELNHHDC
To be noted: protein: recombinant; tags: N-terminal GST; dsDNA, one strand shown. The method, boiled down:
as §1

Another assay addresses ELF4 (Homo sapiens, UniProt Q99607 1-663). Particulars: protein: recombinant; tags: N-terminal GST; dsDNA, one strand shown. The method, boiled down:
as §1

The target of the next assay is T3, ELK4 (Homo sapiens, UniProt P28324-2 1-405).
T3 sequence: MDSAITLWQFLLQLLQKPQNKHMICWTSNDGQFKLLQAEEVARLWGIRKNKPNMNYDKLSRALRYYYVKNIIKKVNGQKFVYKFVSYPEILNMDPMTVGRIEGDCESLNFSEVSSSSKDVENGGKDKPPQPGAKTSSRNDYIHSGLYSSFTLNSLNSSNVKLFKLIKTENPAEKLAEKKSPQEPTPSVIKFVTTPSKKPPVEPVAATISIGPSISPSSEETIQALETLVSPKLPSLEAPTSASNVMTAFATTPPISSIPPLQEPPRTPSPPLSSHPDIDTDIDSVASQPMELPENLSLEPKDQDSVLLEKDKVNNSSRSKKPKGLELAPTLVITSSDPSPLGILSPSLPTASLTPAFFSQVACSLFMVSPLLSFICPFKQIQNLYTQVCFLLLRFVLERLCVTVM
To be noted: protein: recombinant; tags: N-terminal GST; dsDNA, one strand shown. The method, boiled down: as §1

The next assay has as its target T4, ETV2 (Homo sapiens, UniProt O00321 1-342).
T4 sequence: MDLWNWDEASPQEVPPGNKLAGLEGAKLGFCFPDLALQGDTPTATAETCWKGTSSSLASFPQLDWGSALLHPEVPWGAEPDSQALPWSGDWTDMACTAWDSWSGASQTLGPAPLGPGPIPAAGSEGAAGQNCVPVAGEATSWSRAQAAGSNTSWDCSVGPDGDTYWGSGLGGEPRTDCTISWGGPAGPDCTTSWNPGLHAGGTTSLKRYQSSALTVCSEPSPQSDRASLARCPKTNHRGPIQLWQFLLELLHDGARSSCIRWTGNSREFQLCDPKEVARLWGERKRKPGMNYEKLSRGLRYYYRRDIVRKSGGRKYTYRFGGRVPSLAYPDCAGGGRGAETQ
To be noted: protein: recombinant; tags: N-terminal GST; dsDNA, one strand shown. The method, boiled down:
as §1

For another assay, the target named is T5, ELF3 (Homo sapiens, UniProt P78545 1-371).
T5 sequence: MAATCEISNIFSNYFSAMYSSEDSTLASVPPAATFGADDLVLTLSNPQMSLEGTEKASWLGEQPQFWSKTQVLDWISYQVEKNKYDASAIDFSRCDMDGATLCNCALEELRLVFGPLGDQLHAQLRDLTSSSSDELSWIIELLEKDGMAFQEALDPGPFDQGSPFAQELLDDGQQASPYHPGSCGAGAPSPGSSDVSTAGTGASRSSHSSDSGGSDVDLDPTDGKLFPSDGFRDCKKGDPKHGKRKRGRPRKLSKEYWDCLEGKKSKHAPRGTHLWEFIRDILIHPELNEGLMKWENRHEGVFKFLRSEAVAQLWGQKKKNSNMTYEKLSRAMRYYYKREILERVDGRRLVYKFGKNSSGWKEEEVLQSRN
Particulars: protein: recombinant; tags: N-terminal GST; dsDNA, one strand shown. The procedure, abridged: as §1

In the next assay the target is CRX (Homo sapiens, UniProt O43186 1-299). Particulars: protein: recombinant; tags: N-terminal GST; dsDNA, one strand shown. The procedure, abridged:
as §1

For the next assay, the target named is ETV1 (Homo sapiens, UniProt P50549 1-477). To be noted: protein: recombinant; tags: N-terminal GST; dsDNA, one strand shown. The procedure, abridged:
as §1

The target in a further assay is T6, ERF (Homo sapiens, UniProt P50548 1-548).
T6 sequence: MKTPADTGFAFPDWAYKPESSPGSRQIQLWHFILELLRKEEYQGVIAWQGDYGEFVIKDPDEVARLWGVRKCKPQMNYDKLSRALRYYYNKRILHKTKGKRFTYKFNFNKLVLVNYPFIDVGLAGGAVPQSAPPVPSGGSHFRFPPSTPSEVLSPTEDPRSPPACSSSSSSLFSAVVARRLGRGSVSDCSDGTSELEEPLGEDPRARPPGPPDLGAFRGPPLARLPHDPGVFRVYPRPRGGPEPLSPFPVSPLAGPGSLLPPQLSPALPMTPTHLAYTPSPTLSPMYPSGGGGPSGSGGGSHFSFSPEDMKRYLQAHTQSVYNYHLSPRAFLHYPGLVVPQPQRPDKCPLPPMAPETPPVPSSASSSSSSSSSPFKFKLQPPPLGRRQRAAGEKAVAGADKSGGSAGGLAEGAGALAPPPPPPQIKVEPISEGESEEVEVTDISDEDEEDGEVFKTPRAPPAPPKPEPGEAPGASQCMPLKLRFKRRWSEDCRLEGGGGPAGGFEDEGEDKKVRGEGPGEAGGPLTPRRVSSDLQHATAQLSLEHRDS
Particulars: protein: recombinant; tags: N-terminal GST; dsDNA, one strand shown. The method, boiled down: as §1

The target of a further assay is T7, ETV3L (Homo sapiens, UniProt Q6ZN32 1-361).
T7 sequence: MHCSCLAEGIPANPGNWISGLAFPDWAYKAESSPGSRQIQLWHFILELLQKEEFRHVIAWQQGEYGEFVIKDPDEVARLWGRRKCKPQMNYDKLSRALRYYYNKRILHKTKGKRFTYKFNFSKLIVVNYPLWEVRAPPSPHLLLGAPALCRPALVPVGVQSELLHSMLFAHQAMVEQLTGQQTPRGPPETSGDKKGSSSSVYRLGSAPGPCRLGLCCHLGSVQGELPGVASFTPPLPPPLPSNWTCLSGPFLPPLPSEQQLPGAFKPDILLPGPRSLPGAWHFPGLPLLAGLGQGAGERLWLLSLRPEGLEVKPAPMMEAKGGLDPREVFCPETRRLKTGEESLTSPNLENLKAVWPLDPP
Particulars: protein: recombinant; tags: N-terminal GST; dsDNA, one strand shown. The method, boiled down:
as §1

Another assay deals with T8, ETS2 (Homo sapiens, UniProt P15036 1-469).
T8 sequence: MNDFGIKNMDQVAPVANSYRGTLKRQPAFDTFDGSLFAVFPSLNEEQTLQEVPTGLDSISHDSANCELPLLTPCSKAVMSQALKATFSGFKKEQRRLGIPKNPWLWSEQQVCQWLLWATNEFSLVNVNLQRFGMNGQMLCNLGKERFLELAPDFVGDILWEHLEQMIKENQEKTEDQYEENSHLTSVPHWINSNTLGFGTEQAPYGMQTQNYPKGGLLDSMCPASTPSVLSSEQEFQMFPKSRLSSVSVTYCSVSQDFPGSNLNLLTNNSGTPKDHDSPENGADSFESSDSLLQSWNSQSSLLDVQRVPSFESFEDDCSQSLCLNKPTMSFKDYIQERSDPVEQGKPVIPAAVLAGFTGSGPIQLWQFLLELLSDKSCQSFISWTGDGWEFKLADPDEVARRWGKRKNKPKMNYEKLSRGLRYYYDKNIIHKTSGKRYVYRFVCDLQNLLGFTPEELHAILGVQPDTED
Particulars: protein: recombinant; tags: N-terminal GST; dsDNA, one strand shown. The procedure, abridged: as §1

Another assay deals with T9, SPDEF (Homo sapiens, UniProt O95238 1-335).
T9 sequence: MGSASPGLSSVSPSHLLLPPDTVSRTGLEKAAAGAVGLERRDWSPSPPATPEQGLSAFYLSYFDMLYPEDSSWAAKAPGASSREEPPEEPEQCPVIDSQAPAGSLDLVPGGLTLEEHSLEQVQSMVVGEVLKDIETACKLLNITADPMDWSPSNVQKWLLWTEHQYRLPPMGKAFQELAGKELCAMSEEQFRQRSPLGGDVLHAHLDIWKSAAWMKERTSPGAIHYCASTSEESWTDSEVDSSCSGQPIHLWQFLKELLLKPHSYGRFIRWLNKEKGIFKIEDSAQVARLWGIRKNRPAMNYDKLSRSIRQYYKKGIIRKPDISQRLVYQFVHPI
Particulars: protein: recombinant; tags: N-terminal GST; dsDNA, one strand shown. The procedure, abridged: as §1

In a further assay the target is T10, ETV7 (Homo sapiens, UniProt Q9Y603 1-341).
T10 sequence: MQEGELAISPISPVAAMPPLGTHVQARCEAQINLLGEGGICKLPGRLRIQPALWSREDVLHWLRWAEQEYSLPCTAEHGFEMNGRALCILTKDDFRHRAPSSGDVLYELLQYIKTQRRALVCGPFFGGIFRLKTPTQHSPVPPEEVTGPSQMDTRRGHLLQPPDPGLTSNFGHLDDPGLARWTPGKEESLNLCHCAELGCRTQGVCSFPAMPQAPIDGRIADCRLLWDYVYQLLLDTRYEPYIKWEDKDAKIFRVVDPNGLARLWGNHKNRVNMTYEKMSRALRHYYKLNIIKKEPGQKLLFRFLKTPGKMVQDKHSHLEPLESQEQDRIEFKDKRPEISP
Particulars: protein: recombinant; tags: N-terminal GST; dsDNA, one strand shown. The procedure, abridged:
as §1

Another assay has as its target T11, ELF5 (Homo sapiens, UniProt Q9UKW6-2 1-255).
T11 sequence: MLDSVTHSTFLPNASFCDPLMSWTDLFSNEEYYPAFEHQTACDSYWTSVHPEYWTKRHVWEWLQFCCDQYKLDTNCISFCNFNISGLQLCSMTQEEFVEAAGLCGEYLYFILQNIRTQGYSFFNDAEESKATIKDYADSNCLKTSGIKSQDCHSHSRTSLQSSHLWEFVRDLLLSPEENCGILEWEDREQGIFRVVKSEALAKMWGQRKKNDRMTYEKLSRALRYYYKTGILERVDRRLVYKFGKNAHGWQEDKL
To be noted: protein: recombinant; tags: N-terminal GST; dsDNA, one strand shown. The method, boiled down:
as §1

In a further assay the target is T12, ETV3 (Homo sapiens, UniProt P41162-2 1-143).
T12 sequence: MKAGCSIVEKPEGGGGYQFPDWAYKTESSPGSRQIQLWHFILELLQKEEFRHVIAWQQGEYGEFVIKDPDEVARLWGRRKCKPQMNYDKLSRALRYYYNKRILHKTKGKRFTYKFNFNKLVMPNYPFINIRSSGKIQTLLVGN
To be noted: protein: recombinant; tags: N-terminal GST; dsDNA, one strand shown. The procedure, abridged: as §1

For the next assay, the target named is ETV6 (Homo sapiens, UniProt P41212 1-452). Particulars: protein: recombinant; tags: N-terminal GST; dsDNA, one strand shown. The procedure, abridged:
as §1

Chain of ETV6 (P41212 whole entry): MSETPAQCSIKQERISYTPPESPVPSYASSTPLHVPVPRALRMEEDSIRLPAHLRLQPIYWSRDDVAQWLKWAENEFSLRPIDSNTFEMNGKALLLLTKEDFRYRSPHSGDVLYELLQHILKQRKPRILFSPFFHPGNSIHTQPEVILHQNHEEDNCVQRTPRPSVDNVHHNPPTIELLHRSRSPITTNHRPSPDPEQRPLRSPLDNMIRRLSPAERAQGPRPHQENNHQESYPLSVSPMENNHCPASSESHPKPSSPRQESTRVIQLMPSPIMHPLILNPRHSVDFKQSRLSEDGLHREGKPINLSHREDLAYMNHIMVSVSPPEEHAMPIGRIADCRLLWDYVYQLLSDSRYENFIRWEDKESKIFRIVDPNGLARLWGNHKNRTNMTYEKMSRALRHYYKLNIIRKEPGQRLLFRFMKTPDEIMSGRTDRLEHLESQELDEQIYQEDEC
Chain of CRX (O43186 whole entry): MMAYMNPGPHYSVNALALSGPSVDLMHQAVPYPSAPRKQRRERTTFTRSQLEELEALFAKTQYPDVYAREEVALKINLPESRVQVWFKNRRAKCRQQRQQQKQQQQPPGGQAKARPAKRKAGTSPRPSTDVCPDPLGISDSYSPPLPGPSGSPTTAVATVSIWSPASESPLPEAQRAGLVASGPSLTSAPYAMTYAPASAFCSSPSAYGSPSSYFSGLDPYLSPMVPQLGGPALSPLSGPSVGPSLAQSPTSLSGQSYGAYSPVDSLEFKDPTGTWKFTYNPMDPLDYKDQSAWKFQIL
Chain of ELF4 (Q99607 whole entry): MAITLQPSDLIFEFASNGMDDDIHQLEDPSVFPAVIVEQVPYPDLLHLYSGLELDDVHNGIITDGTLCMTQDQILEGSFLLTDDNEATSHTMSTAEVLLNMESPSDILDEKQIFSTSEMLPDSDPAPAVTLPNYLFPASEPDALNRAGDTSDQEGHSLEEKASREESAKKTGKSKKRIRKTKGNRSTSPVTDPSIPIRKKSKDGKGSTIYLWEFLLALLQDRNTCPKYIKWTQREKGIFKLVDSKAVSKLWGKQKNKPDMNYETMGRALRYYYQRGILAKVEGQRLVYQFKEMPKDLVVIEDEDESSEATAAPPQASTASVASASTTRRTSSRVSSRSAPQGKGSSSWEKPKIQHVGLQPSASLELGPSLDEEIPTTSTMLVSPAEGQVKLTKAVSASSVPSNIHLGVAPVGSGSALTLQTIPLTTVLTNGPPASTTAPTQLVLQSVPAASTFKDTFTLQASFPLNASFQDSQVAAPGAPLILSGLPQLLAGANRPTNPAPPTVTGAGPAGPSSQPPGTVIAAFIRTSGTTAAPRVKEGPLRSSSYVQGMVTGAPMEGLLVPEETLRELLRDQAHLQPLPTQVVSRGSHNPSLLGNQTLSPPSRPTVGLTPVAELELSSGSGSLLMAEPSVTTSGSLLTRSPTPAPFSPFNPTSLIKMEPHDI
Chain of ETV1 (P50549 whole entry): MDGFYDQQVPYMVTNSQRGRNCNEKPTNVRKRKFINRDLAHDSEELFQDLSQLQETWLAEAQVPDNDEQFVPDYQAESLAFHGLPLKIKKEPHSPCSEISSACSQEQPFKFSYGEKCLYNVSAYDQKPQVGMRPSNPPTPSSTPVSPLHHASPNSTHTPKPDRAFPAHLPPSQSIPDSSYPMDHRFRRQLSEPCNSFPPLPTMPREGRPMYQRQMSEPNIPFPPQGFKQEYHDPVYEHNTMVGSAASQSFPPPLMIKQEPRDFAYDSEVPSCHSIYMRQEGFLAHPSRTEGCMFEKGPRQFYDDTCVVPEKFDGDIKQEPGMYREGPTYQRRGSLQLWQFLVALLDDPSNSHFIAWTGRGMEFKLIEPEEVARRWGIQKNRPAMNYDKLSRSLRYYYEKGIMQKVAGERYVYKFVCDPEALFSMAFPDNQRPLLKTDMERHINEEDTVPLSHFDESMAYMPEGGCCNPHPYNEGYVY
Chain of ETV5 (P41161 whole entry): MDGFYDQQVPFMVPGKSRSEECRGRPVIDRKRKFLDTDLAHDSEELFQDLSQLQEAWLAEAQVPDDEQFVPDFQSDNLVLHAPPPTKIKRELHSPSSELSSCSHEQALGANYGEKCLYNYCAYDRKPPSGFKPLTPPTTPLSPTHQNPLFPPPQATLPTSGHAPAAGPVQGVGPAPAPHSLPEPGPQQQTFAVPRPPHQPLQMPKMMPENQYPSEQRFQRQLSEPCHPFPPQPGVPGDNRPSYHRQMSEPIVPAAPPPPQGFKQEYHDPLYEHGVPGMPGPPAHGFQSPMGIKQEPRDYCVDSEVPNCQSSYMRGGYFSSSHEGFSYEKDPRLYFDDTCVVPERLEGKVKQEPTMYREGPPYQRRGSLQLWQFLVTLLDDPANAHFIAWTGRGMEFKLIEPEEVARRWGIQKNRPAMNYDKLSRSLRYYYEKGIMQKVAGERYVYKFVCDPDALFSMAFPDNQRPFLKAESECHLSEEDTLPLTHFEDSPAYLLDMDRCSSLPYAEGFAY
Chain of HSF1 (Q00613 whole entry): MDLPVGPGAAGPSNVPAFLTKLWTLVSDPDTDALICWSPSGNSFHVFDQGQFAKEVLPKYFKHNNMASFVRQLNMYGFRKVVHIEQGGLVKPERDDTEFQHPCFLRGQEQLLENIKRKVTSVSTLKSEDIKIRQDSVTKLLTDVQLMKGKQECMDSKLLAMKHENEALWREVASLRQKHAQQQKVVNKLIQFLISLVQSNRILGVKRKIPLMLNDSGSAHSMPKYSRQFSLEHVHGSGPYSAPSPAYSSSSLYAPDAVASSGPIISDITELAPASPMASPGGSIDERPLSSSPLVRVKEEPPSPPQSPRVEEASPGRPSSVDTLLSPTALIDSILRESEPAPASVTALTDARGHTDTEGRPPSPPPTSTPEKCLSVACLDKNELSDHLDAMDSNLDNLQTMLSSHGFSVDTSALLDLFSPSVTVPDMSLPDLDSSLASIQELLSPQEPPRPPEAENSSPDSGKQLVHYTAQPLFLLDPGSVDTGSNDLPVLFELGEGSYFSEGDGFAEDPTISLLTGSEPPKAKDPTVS

On to TTACAT, for which the binding signal with FEV is 1.3 fold enrichment (6-mer frequency, TF over GST control); with ETV5 it was 1.31 fold enrichment (6-mer frequency, TF over GST control); with HSF1 it was 1.45 fold enrichment (6-mer frequency, TF over GST control); with SPIC, 1.34 fold enrichment (6-mer frequency, TF over GST control); with ELF4, 1.34 fold enrichment (6-mer frequency, TF over GST control); in the assay with ELK4 it was 1.34 fold enrichment (6-mer frequency, TF over GST control). Also, the binding signal in the assay with ETV2 was 1.43 fold enrichment (6-mer frequency, TF over GST control); with ELF3, 1.4 fold enrichment (6-mer frequency, TF over GST control); with CRX, 1.81 fold enrichment (6-mer frequency, TF over GST control); in the assay with ETV1, 1.39 fold enrichment (6-mer frequency, TF over GST control); in the assay with ERF it was 1.41 fold enrichment (6-mer frequency, TF over GST control); in the assay with ETV3L, 1.26 fold enrichment (6-mer frequency, TF over GST control). The binding signal with ETS2 was 1.34 fold enrichment (6-mer frequency, TF over GST control); in the assay with SPDEF, 1.41 fold enrichment (6-mer frequency, TF over GST control); with ETV7, 1.2 fold enrichment (6-mer frequency, TF over GST control); with ELF5 it was 1.35 fold enrichment (6-mer frequency, TF over GST control); with ETV3, 1.3 fold enrichment (6-mer frequency, TF over GST control); with ETV6, 1.27 fold enrichment (6-mer frequency, TF over GST control).
